The nature of experiment [1]: NCI Yeast Anticancer Drug Screen. Data for the rad50 strain (AID 155).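 Note: 0% = growth of vehicle-only cultures of the same strain.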 The note with it: S. cerevisiae rad50 strain growth inhibition; at 50.0 µM; active compounds read high. In outline: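 Inhibition values express reduced yeast growth in compound-treated cultures relative to vehicle-treated controls.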
The nature of experiment [2]: NCI Yeast Anticancer Drug Screen. Data for the mec2-1 strain (AID 157). The note with it: S. cerevisiae mec2-1 strain, at 50.0 µM, active compounds read high. In outline:
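Strain: mec2-1 (DNA repair/cell cycle alteration). Compound exposure, then growth measured; inhibition expressed relative to vehicle.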

A short description of experiment [3]: NCI Yeast Anticancer Drug Screen. Data for the sgs1 mgt1 strain (AID 161).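 Note: 0% = growth of cultures given vehicle only.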 Particulars: S. cerevisiae sgs1 mgt1 strain, at 50.0 µM, active compounds read high. In outline: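 Inhibition of yeast growth, normalised to vehicle-treated controls, is reported for a strain bearing genetic alterations in DNA damage repair.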
Experiment [4] can be described thus: NCI Yeast Anticancer Drug Screen. Data for the cln2 rad14 strain (AID 165).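 Note: 0% = growth equal to vehicle treated cultures.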 The note with it: S. cerevisiae cln2 rad14 strain, at 50.0 µM, active compounds read high. In outline:
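Compounds are applied to the cln2 rad14 yeast strain, and growth is then compared with that of vehicle-treated cultures to give inhibition.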

Experiment [5] in a line: NCI Yeast Anticancer Drug Screen. Data for the bub3 strain (AID 167). The note with it: S. cerevisiae bub3 mutant strain, at 50.0 µM, active compounds read high. In outline:
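Steps: expose the mutant yeast strain to compound; grow alongside vehicle-treated cultures; measure growth; express inhibition against the vehicle cultures.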

The nature of experiment [6]: NCI Yeast Anticancer Drug Screen. Data for the mlh1 rad18 strain (AID 175). The note with it: S. cerevisiae mlh1 rad18 strain growth inhibition; at 50.0 µM; active compounds read high. In outline: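 Read-out is yeast growth inhibition, calculated against vehicle-only controls. The compound was applied to a strain engineered with DNA damage repair alterations.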

Compounds without any hit were thinned out: in the full panel of roughly 79,000, 15% have a hit. Values without a mark were called inactive. The source made the active and inactive calls. Cut-off read from the data, not from the text of the source: active = growth inhibition above about 70%; inactive = the rest.

In the case of `CNC(=O)NC(C)(C)CCCCC(C)(C)NC(=O)NC`, the growth inhibition in experiment [1] was 0.5%; in experiment [2], 17.3%; in experiment [3], 28.3%; in experiment [4], -16.9%; in experiment [5] it was -4.65%; in experiment [6] it was 19.8%.

Regarding `C(=C/c1ccccc1)/CN1CCCCC1`, the growth inhibition in experiment [1] is 29.4%; in experiment [2], 19.4%; in experiment [3], 36%; in experiment [4], 11.4%; in experiment [5], 37.2%; in experiment [6], 29.4%.

Turning to `O=C1c2ccccc2C(=O)N1CC1CC(S(=O)(=O)c2ccccc2)=NO1` (stereo not given), the growth inhibition in experiment [1] is -1.8%; in experiment [2] it was -15.2%; in experiment [3], -0.4%; in experiment [4], -0.4%; in experiment [5], -7.6%; in experiment [6], 5%.

As for `Cc1cccc(NC(=O)Nc2ccccc2Cl)c1C`, the growth inhibition is 11.2% in experiment [1]; 5.15% in experiment [2]; 0.65% in experiment [3]; -3.65% in experiment [4]; -2.3% in experiment [5]; -9.45% in experiment [6].

For the molecule `O=c1cc[nH]c(=S)[nH]1.[Pt]`, the growth inhibition in experiment [1] is 12.1%; in experiment [2], 19.3%; in experiment [3], 5.55%; in experiment [4] it was -19.4%; in experiment [5] it was 0.7%; in experiment [6], 28.6%.

On to `CC1(C)C=C(S(=O)(=O)c2ccccc2)Oc2ccccc2O1`, for which the growth inhibition was 15.3% in experiment [1]; 8% in experiment [2]; 24.2% in experiment [3]; 9.2% in experiment [4]; 47.8% in experiment [5]; 31.9% in experiment [6].

For the molecule `CC1=C[P+](c2ccccc2)(c2ccccc2)c2ccccc2O1`, the growth inhibition in experiment [1] was 58%; in experiment [2] it was 57.6%; in experiment [3], 66.8%; in experiment [4], 34.6%; in experiment [5], 72.3% (active); in experiment [6], 63.1%.

With `Cc1cc(=O)oc2c(CNC(Cc3ccccc3)C(=O)O)c(O)ccc12` (stereo not given), the growth inhibition was -39.4% in experiment [1]; -40.6% in experiment [2]; -24.3% in experiment [3]; -21.1% in experiment [4]; -22.1% in experiment [5]; -69% in experiment [6].

Regarding `CCOC(=O)C(C)(C)C(O)C(C)C` (stereo not given), the growth inhibition was 20.7% in experiment [1]; -18.8% in experiment [2]; -15.2% in experiment [3]; 48.4% in experiment [4]; -12.7% in experiment [5]; 3.95% in experiment [6].

In the case of `CN1CCCCC(C#N)(c2ccccc2)CC1` (stereo not given), the growth inhibition in experiment [1] is -5.25%; in experiment [2], 14.1%; in experiment [3], 7.85%; in experiment [4], -2.2%; in experiment [5] it was 0.8%; in experiment [6], 21.4%.

As for `COC1C(O)=C2C(=O)OC(C)(O)/C=C/C=C\C=C/C=C/C(c3ccccc3)NC(=O)/C=C/C=C/C=C/C=C/C2(C)C1O` (stereo not given), the growth inhibition in experiment [1] was -1.7%; in experiment [2], -14.1%; in experiment [3], 3.3%; in experiment [4], 3.55%; in experiment [5], -9.3%; in experiment [6], 4.5%.

`CC1=COCCO1`: the growth inhibition was -9.9% in experiment [1]; -9.35% in experiment [2]; -9.35% in experiment [3]; 6.85% in experiment [4]; 12.7% in experiment [5]; 0.5% in experiment [6].

In the case of `Cc1cc(C)nc(NS(=O)(=O)c2ccc(Nc3c4ccccc4nc4c(C(=O)Nc5ccc(S(=O)(=O)N=C(N)N)cc5)cccc34)cc2)n1`, the growth inhibition in experiment [1] is 24.1%; in experiment [2], 35.8%; in experiment [3], 30.9%; in experiment [4], 35.2%; in experiment [5], 19.6%; in experiment [6] it was 44.1%.

In the case of `CCOC(=O)/C(C#N)=C1/Sc2c(ncn(/N=C/c3ccc(OC)cc3)c2=O)N1c1ccccc1`, the growth inhibition in experiment [1] was 26.7%; in experiment [2], -2.85%; in experiment [3], 6.45%; in experiment [4], -45.3%; in experiment [5] it was -12.8%; in experiment [6] it was 4.4%.

Consider `O=c1[nH]c2ccccc2c(O)c1/C=N/C(=S)NC1CCCCC1`, for which the growth inhibition was -14.6% in experiment [1]; -36.3% in experiment [2]; -7.55% in experiment [3]; 14.9% in experiment [4]; 3.45% in experiment [5]; 9.25% in experiment [6].

For the molecule `CC(C)N(C(=O)C1C2CCC(CC2)C1C(=O)N(C(C)C)C(C)C)C(C)C` (stereo not given), the growth inhibition in experiment [1] was 2.4%; in experiment [2], 17.5%; in experiment [3], 11.3%; in experiment [4] it was -0.9%; in experiment [5], 27.6%; in experiment [6], 20.7%.

Take `Cc1ccccc1/C=N\NC(=O)CCCC(=O)N/N=C/c1ccccc1C`: the growth inhibition in experiment [1] was -8.9%; in experiment [2] it was 2.5%; in experiment [3], -25.5%; in experiment [4] it was 8.7%; in experiment [5], 24.4%; in experiment [6], -9.4%.

In the case of `CCOC(=O)C1CCCCC1NC1CCCCC1C(=O)OCC` (stereo not given), the growth inhibition in experiment [1] is 4.65%; in experiment [2], -2.35%; in experiment [3] it was -22.9%; in experiment [4], -14.2%; in experiment [5], -16.2%; in experiment [6], 8.9%.

`S=C(/C=C1\SC(=Nc2ccccc2)C(=Nc2ccccc2)N1c1ccccc1)Nc1ccccc1`: the growth inhibition in experiment [1] is 1.25%; in experiment [2], -9%; in experiment [3] it was -9.6%; in experiment [4], -4.1%; in experiment [5] it was 10.3%; in experiment [6] it was 1.35%.

With `CCNC(=O)c1cc2ccccc2cc1O`, the growth inhibition in experiment [1] is 1.4%; in experiment [2], -6.85%; in experiment [3], -6.5%; in experiment [4], -46%; in experiment [5], -15.7%; in experiment [6], 6.55%.
